Experimental data: PubChem BioAssay (NCI)
The panel holds about 83,000 compounds, 20% with a hit somewhere; the sample as a whole holds those more often.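 The endpoint reported here, percent growth, reads 100 for growth as untreated, 0 for no net growth and -100 for all cells dead.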 Active and inactive are the calls of the source. The calls were made as follows: active = growth percent below 10; inactive = the rest.

Key:
Test in all cases: NCI-60 one-dose screen, 48 h (100 = growth as untreated, 0 = no growth, -100 = all killed)
Conditions in all cases: 10 µM unless noted
NCI-H23 lung = tested on: NCI-H23 lung
NCI-H322M lung = tested on: NCI-H322M lung
HOP-62 NSCLC = tested on: HOP-62 NSCLC
NCI-H460 lung = tested on: NCI-H460 lung
HOP-92 NSCLC = tested on: HOP-92 NSCLC
NCI-H522 lung = tested on: NCI-H522 lung
A549/ATCC NSCLC = tested on: A549/ATCC NSCLC
786-0 renal = tested on: 786-0 renal
COLO 205 colon = tested on: COLO 205 colon
DU-145 prostate = tested on: DU-145 prostate
K-562 leukemia = tested on: K-562 leukemia
MALME-3M melanoma = tested on: MALME-3M melanoma
MDA-MB-231 breast = tested on: MDA-MB-231 breast
RXF 393 renal = tested on: RXF 393 renal
SF-268 CNS = tested on: SF-268 CNS
SF-295 CNS = tested on: SF-295 CNS
SF-539 CNS = tested on: SF-539 CNS
UACC-257 melanoma = tested on: UACC-257 melanoma
M14 melanoma = tested on: M14 melanoma
HCT-15 colon = tested on: HCT-15 colon

Measured: growth

CCN1C(=O)N(CC)C2C1NN=c1s/c(=C3\C(=O)N(CC(C)(C)C)c4ccccc43)c(=O)n12 (centres undefined)
inactive: NCI-H23 lung 45% | NCI-H322M lung 60.5% | HOP-62 NSCLC 47% | HOP-92 NSCLC 78.6% | A549/ATCC NSCLC 30.1% | 786-0 renal 39.9% | MALME-3M melanoma 71.3% | MDA-MB-231 breast 26% | RXF 393 renal 12.3% | SF-268 CNS 40% | SF-295 CNS 15.9% | UACC-257 melanoma 71.4% | M14 melanoma 18.3%
active: NCI-H460 lung 4.52% | NCI-H522 lung -4.26% | COLO 205 colon -38.1% | DU-145 prostate 6.12% | K-562 leukemia 4.89% | SF-539 CNS -17.9%

O=C(NC1CCCCC1)C(c1cccs1)N(CCc1ccccc1)C(=O)c1ccco1 (centres undefined)
active: MALME-3M melanoma -11.2%
inactive: NCI-H23 lung 86.1% | NCI-H322M lung 96.5% | HOP-62 NSCLC 90.6% | NCI-H460 lung 103% | HOP-92 NSCLC 75.5% | NCI-H522 lung 65.2% | A549/ATCC NSCLC 92.2% | 786-0 renal 91.1% | COLO 205 colon 96.1% | DU-145 prostate 103% | K-562 leukemia 82.8% | MDA-MB-231 breast 98.5% | RXF 393 renal 97.3% | SF-268 CNS 92.6% | SF-295 CNS 84.7% | SF-539 CNS 90.9% | UACC-257 melanoma 98.6% | M14 melanoma 93.7%

O=C(c1nc2ccccc2[nH]1)C1C(c2ccc([N+](=O)[O-])cc2)C2CC3CCCCC3N2[C@@]12C(=O)Nc1cc(Cl)ccc12 (some centres undefined)
inactive: NCI-H23 lung 26.2% | NCI-H322M lung 47.6% | HOP-62 NSCLC 41.3% | NCI-H460 lung 11.2% | HOP-92 NSCLC 20.1% | NCI-H522 lung 34.7% | A549/ATCC NSCLC 18.5% | 786-0 renal 38.5% | COLO 205 colon 22.2% | DU-145 prostate 51.3% | K-562 leukemia 12.2% | MALME-3M melanoma 15% | MDA-MB-231 breast 26.6% | RXF 393 renal 14.7% | SF-268 CNS 41.3% | SF-295 CNS 16.5% | SF-539 CNS 40.4% | UACC-257 melanoma 25.7% | M14 melanoma 21.2%

O=C1/C(=C/c2ccc(O)cc2)COc2ccc(O)cc21
inactive: NCI-H23 lung 92.2% | NCI-H322M lung 98.2% | HOP-62 NSCLC 114% | NCI-H460 lung 105% | HOP-92 NSCLC 124% | NCI-H522 lung 87.7% | A549/ATCC NSCLC 107% | 786-0 renal 109% | COLO 205 colon 114% | DU-145 prostate 104% | K-562 leukemia 55.9% | MALME-3M melanoma 100% | MDA-MB-231 breast 107% | RXF 393 renal 125% | SF-268 CNS 101% | SF-295 CNS 107% | SF-539 CNS 98.1% | UACC-257 melanoma 104% | M14 melanoma 102%

COc1cc(C(C)n2cc(-c3ccccc3)nn2)ccc1OC1CCCC1 (centres undefined)
inactive: NCI-H23 lung 45.4% | NCI-H322M lung 78% | HOP-62 NSCLC 52.7% | NCI-H460 lung 74.1% | HOP-92 NSCLC 54.7% | NCI-H522 lung 51.2% | A549/ATCC NSCLC 61.3% | 786-0 renal 72.7% | COLO 205 colon 91.8% | DU-145 prostate 85.6% | K-562 leukemia 34% | MALME-3M melanoma 63.7% | MDA-MB-231 breast 76% | RXF 393 renal 83.1% | SF-268 CNS 72% | SF-295 CNS 47.1% | SF-539 CNS 69.3% | UACC-257 melanoma 55.4% | M14 melanoma 82.8% | HCT-15 colon 62.2%

CCCCC(O)(c1ccc(Cl)cc1)C(CN1CCOCC1)c1ccc(Cl)cc1 (centres undefined)
active: HOP-92 NSCLC -3.36%
inactive: NCI-H23 lung 31.2% | NCI-H322M lung 70.8% | HOP-62 NSCLC 60.1% | NCI-H460 lung 19.4% | NCI-H522 lung 19.8% | A549/ATCC NSCLC 29.6% | 786-0 renal 53.8% | COLO 205 colon 100% | DU-145 prostate 58.2% | K-562 leukemia 17.9% | MALME-3M melanoma 61.2% | MDA-MB-231 breast 35.8% | RXF 393 renal 18.5% | SF-268 CNS 40.2% | SF-295 CNS 40.9% | SF-539 CNS 68.8% | UACC-257 melanoma 39.4% | M14 melanoma 28.6%

O=Cc1c(OCc2cnnn2CC(=O)Nc2ccc(Br)cc2)ccc2ccccc12
inactive: NCI-H23 lung 86.4% | NCI-H322M lung 96.1% | HOP-62 NSCLC 97.7% | NCI-H460 lung 97.3% | HOP-92 NSCLC 85.7% | NCI-H522 lung 77.2% | A549/ATCC NSCLC 91.6% | 786-0 renal 102% | COLO 205 colon 106% | DU-145 prostate 96.9% | K-562 leukemia 91.4% | MALME-3M melanoma 88.4% | MDA-MB-231 breast 84.4% | RXF 393 renal 100% | SF-268 CNS 92.7% | SF-295 CNS 88.9% | SF-539 CNS 96.3% | UACC-257 melanoma 87% | M14 melanoma 98.6%

COc1ccc(OC)c(/C=C/C(=O)c2c(C)nc3ccccc3c2/C=C/c2ccccc2)c1
inactive: NCI-H23 lung 58.8% | NCI-H322M lung 78.5% | HOP-62 NSCLC 90.7% | NCI-H460 lung 28.6% | HOP-92 NSCLC 48.5% | NCI-H522 lung 23.7% | A549/ATCC NSCLC 55.8% | 786-0 renal 89.2% | COLO 205 colon 86.4% | DU-145 prostate 54.2% | K-562 leukemia 17% | MALME-3M melanoma 103% | MDA-MB-231 breast 51.9% | RXF 393 renal 69.6% | SF-268 CNS 73.7% | SF-295 CNS 76% | SF-539 CNS 99.6% | UACC-257 melanoma 72% | M14 melanoma 81.5% | HCT-15 colon 37.6%
